Screening data (PubChem BioAssay)
The entries come from a sample that favours hits as a whole.
FBPA Giardia inh = qHTS Assay for Inhibitors of Fructose-1,6-bisphosphate Aldolase from Giardia Lamblia; A8B2U2; purified Giardia FBPA; Potency, µM (doses to about 59.6 µM), without a hit: top-dose activity, negative = inhibition, usual class: inhibitors; hit rate 0.71% among 290,000; AID 2451, 2010; note: potency is the fitted concentration of half-maximal effect; % is set by controls: 0 for no effect and ±100 for the full control effect; nearly all actives have a fitted effect of over 55% in size
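Giardia FBPA (40 nM reagent) was preincubated 10 min at RT with compound (up to 57.5 uM final), then substrate plus GAPDH/TPI/NAD/arsenate coupling system with diaphorase/resazurin was added; resorufin fluorescence (525/598 nm) was read after 20 min.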
Cycloheximide cs = Cycloheximide Counterscreen for Small Molecule Inhibitors of Shiga Toxin; cell reporter, cycloheximide protein synthesis inhibition counterscreen; max response, %; hit rate 12% among 300,000; AID 2314, 2010; in the data active = max response mostly above about 13%, no sharp cut-off; inactive = mostly below about 14%; note: read at 38.3 µM for the half of the compounds with a filed dose; 0% is about no effect
TbPYK inhibitor = qHTS of Trypanosoma Brucei Inhibitors | pyruvate kinase (Trypanosoma brucei), Q57TT1 | TbPYK enzyme, Kinase-Glo Plus ATP luminescence, 45 min | Potency, µM (top dose mostly 76.8 µM), inactives show top-dose activity, negative = inhibition, usual class: inhibitors | hit rate 0.12% among 410,000; note: potency is the fitted concentration of half-maximal effect; % is set by controls: 0 for no effect and ±100 for the full control effect; nearly all actives have a fitted effect of over 50% in size
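T. brucei PYK with substrate was exposed to pin-transferred compounds across a concentration series, then started with 130 uM ADP (final). After 45 min at room temperature, Kinase-Glo Plus luminescence was read, normalized and curve-fitted.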
LmPK inhibitor = qHTS Assay for Inhibitors of Leishmania Mexicana Pyruvate Kinase (LmPK) | AID 1721, 2009 | hit rate 0.37% among 290,000 | Potency, µM (series often up to 57.5 µM), inactives show at the highest dose activity change, negative = inhibition, actives largely listed as inhibitors | Q27686 | purified LmPK, Kinase-Glo ATP luminescence, 1 h; note: potency is the fitted concentration of half-maximal effect; % is set by controls: 0 for no effect and ±100 for the full control effect
Target sequence (Q27686 whole entry, looked up): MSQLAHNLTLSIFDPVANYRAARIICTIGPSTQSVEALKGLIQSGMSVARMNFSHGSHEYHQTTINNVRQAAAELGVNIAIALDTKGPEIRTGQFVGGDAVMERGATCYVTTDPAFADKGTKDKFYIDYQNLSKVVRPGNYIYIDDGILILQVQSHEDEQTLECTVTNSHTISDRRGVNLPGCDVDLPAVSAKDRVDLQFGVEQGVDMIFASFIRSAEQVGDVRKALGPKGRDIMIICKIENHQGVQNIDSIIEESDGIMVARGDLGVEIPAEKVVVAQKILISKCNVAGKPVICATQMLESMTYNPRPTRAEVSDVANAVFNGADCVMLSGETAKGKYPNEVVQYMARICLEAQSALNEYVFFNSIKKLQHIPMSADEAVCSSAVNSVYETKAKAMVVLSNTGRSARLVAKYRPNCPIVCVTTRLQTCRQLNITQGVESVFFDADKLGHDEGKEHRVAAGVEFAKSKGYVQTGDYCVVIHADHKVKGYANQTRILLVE
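In 50 mM imidazole pH 7.2 with 7 mM MgCl2, LmPK (0.1 nM) turned over PEP (0.5 mM) and ADP (0.1 mM) for 1 h at room temperature. Luciferase read-out of ATP.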
RE007 growth inh = qHTS Assay for Inhibitors of the HIV-1 protein Vpr; S. pombe RE007 Vpr strain, BacTiter-Glo ATP luminescence, 24 h; Potency, µM (titrated, usually from 92.2 µM), for inactives: at the highest dose activity change, negative = less growth, most hits filed as inhibitors; hit rate 0.21% among 360,000; AID 651644, 2012; active = well fitted falling curve with a large enough effect; inconclusive = small, poorly fitted or top-dose-only effect; inactive = no such curve, though single readings can be large or run the other way; note: potency is the fitted concentration of half-maximal effect; % is set by controls: 0 for no effect and ±100 for the full control effect; nearly all actives have a fitted effect of over 50% in size
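Fission yeast RE007 carrying one integrated HIV-1 vpr copy, seeded at OD 0.01 in PMG+AL medium with 23 nL pinned compound. Grown 24 h at 30 degrees; viability read by BacTiter-Glo luminescence after 5 min.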
Shiga toxin inh = A qHTS for Small Molecule Inhibitors of Shiga Toxin; Vero cells, Shiga toxin protein synthesis inhibition reporter; hit rate 9.2% among 290,000; inhibition, % at 38.7 µM; in the data active = inhibition mostly above about 28%, no sharp cut-off; inactive = mostly below about 43%; note: 0% is about no effect
* marks the source's active call; other numbers are inactive results; ? = inconclusive; . = no result given; [ ] = another dose, or the depositor's remark. Unless noted, calls come from the whole dose curve; as a rule, active = well fitted curve in the direction sought with a large enough effect; inconclusive = small, poorly fitted or top-dose-only effect, or another doubt; inactive = no such curve, though single readings can be large; an effect the other way counts as inactive or inconclusive.

SMILES	FBPA Giardia inh	Cycloheximide cs	TbPYK inhibitor	LmPK inhibitor	RE007 growth inh	Shiga toxin inh
CC[C@]1(c2ccccc2)NC(=O)N(C)C1=O	-5.5%[21.7 µM]	.	.	.	.	.
NC(=O)c1ccsc1NC(=O)CCc1ccccc1	-12.2%	43.9*	-7.0%	-4.5%	-10.9%	.
Cc1c(Cl)cccc1NC(=O)c1cc(-c2ccco2)on1	-6.0%	36.1	-1.5%	-5.1%	-6.6%	53.6*
CCOC(=O)c1c(C)c(C(=O)Nc2ccc3c(c2)OCCO3)c(C)n1C	-8.2%	21.6*	-24.8%	5.8%	9.1%	55.3*
COc1ccc(OC)c(NC(=O)CCCCCn2nnc3ccccc3c2=O)c1	5.5%	5.9	-9.9%	-1.6%	22.8%	14.9
N#C/C(=C\c1ccc(OC(=O)c2ccc(Cl)s2)cc1)c1nc2ccccc2[nH]1	4.7%	49.5*	-4.6%	-2.8%	-19.5%	17.4*
COc1ccc(OCC(=O)Nc2ccc(-c3nc4cc(C)c(C)cc4o3)cc2)cc1	.	50.6*	-3.6%	.	.	97.8*
COc1cccc(CNCC(=O)NC(=O)NC2CCCC2)c1	.	.	-6.5%	.	-14.8%	.
CCC(=O)Nc1nnc(/C=C/c2ccc(OC)cc2)s1	0.8%	32.0*	-3.9%	1.7%	27.5%	55.1*
CCn1c(O)c(C=NC2CCCC2)sc1=S	-17.1%	33.6*	5.1%	-8.2%	-23.9%	23.2
COc1ccc(C(=O)N/N=C(\C)CC(=O)Nc2ccc3ccccc3c2)c(OC)c1	.	13.3*	-10.3%	-1.0%	0.2%	14.9
Cc1ccnc(NC(=O)c2cccc(S(=O)(=O)N3CCCC3)c2)c1	.	24.7*	-1.0%	-8.3%	-2.2%	22.4
N#C/C(=C/c1ccc(OC(=O)c2ccc(Br)s2)cc1)c1nc2ccccc2[nH]1	.	.	-2.5%	.	10.8%	.
Cc1ccc(C(=O)CC(=O)c2ccccc2)cc1	-23.0%	48.4*	-0.1%	-1.9%	-13.9%	66.3*
O=C(O)c1ccc(C=C(c2nc3ccccc3s2)c2nc3ccccc3s2)cc1	?	7.5	2.1%	12.6%	?	-2.5
CC(C)N(C(C)C)S(=O)(=O)c1ccc(N2CCc3ccccc3C2)nc1	2.0%	31.7*	-5.3%	5.9%	7.5%	57.8*
CCc1nc2c(OCc3ccccc3C)cccn2c1N(C)C(=O)C1CC1	.	.	-5.1%	.	-14.3%	.
Cc1cc(/C=C(\C#N)C(=O)OCC(=O)N(C)c2c(N)n(Cc3ccccc3)c(=O)[nH]c2=O)c(C)n1CC(C)C	.	.	-3.0%	.	-6.4%	.
COc1cc(/C=C/C(=O)OC2CC3CCC2(C)C3(C)C)ccc1O (configuration not stated)	-10.5%	14.3*	-6.1%	2.4%	?	22.7
COc1ccc2cc(/C=C/C(=O)N3CCN(CC(=O)N4CCCCCC4)CC3)ccc2c1	3.4%	36.9*	-1.9%	-6.2%	-2.2%	44.1*
OCC1CCCN(C(=S)Nc2ccc(Nc3ccccc3)cc2)C1 (configuration not stated)	-20.4%	29.3*	-5.9%	1.2%	18.7%	61.3*
CC1CCCC(NC(=O)COC(=O)c2cccs2)C1C (configuration not stated)	.	.	0.0%	.	8.4%	.
COc1cc(/C=C/C(=O)c2ccccc2O)cc(OC)c1OC	-4.3%	13.5	-3.6%	-0.7%	1.3%	-12.6
Cc1noc(NS(=O)(=O)c2ccc(N/C=C/C(=O)c3cccnc3)cc2)c1C	3.1%	15.8*	-1.6%	-3.8%	3.9%	43.0*
O=C(Oc1ccccc1C(=O)Nc1ccccc1)c1ccccc1Br	-7.7%	32.1*	-2.3%	-0.2%	-2.2%	33.1*
SMILES	FBPA Giardia inh	Cycloheximide cs	TbPYK inhibitor	LmPK inhibitor	RE007 growth inh	Shiga toxin inh
COc1ccc(OCc2cc(C(=O)NC(C)c3csc(C)n3)no2)c(Cl)c1 (configuration not stated)	-6.7%	62.6*	0.7%	8.3%	-6.4%	62.4*
COc1cccc(/C=N/c2nc3ccccc3[nH]2)c1O	-19.9%	2.4	-4.7%	?	-24.1%	-11.2
CSc1ncc(Cl)c(C(=O)Nc2ccc(S(=O)(=O)Nc3nccc(C)n3)cc2)n1	.	30.9*	-8.1%	-5.3%	-9.5%	69.8*
COc1ccc(N=C2SC(CC(=O)Nc3ccccc3F)C(=O)N2Cc2ccco2)cc1 (configuration not stated)	-9.0%	21.4*	-4.2%	4.4%	-24.9%	20.5
COc1ccccc1NC(=O)C(=O)N1CCCC1	-0.7%	18.8*	2.9%	2.3%	-23.2%	60.4*
Cc1cc(C)c(C#N)c(SCC2COc3ccccc3O2)n1 (configuration not stated)	8.7%	21.0*	2.5%	2.0%	-19.4%	13.2
COc1ccccc1NC(=O)C(=O)c1cn(CC(=O)N2CCCC2)c2ccccc12	.	21.8*	5.8%	-8.8%	1.5%	36.6
O=C(NC1CCCC1)c1cc(-c2ccc(F)cc2)on1	-0.2%	45.9*	-2.0%	-0.6%	8.9%	95.7*
COc1ccccc1OCC(=O)NCC1CCCCC1	-6.1%	12.3	4.0%	-0.9%	4.8%	45.8
COCC(=O)Nc1c(I)c(C(=O)NC[C@@H](O)CO)c(I)c(C(=O)N(C)C[C@@H](O)CO)c1I	-2.2%[21.7 µM]	.	0.0%[33.2 µM]	.	.	.
Cc1ccc(CNC(=O)C2CCN(S(=O)(=O)c3c(C)noc3/C=C/c3ccccc3F)CC2)o1	.	.	2.4%	.	.	.
Cc1ccccc1OCC(=O)N/N=C/C=C/c1ccccc1	1.9%	-3.2	3.2%	2.0%	-14.9%	9.6
CCc1ccc(OCC(=O)Nc2ccc3oc(-c4ccc(OC)cc4)nc3c2)cc1	.	.	-2.9%	.	.	.
Nc1nonc1C(=Nc1ccccc1)NO	14.2%	1.4	-1.8%	-1.0%	2.3%	-2.0
O=C(Nc1nc2c(F)cc(F)cc2s1)c1ccc(S(=O)(=O)N2CCc3ccccc32)cc1	.	.	2.7%	.	.	.
COCCNc1nc(C)nc2c1nc(-c1ccccc1)n2C1CCN(Cc2ccccc2)C1 (configuration not stated)	0.4%	.	.	.	.	.
COc1ccc2oc(-c3ccccc3)c(C(N)=O)c2c1	-0.1%	27.6*	-20.0%	0.7%	-21.1%	33.8
O=C(/C=C/c1ccc([N+](=O)[O-])s1)N1CCCCC1	0.9%	23.8*	-2.7%	4.8%	?	16.5
O=C(c1cc(-c2ccco2)nc2ccccc12)N1CCN(c2ccc(F)cc2)CC1	?	33.1*	-6.5%	-1.3%	-5.1%	78.0*
O=C(CSc1nc2cc(Cl)ccc2o1)Nc1ccc(N2CCOCC2)cc1	12.2%	30.8*	-7.5%	3.1%	-16.0%	71.7*
CN(CC(=O)NCCc1ccc(Cl)cc1)S(=O)(=O)c1cccs1	-1.3%	21.5*	0.9%	1.3%	2.7%	34.2*
CCc1nc2c(OCc3ccccc3)cccn2c1N(Cc1ccccc1)C(C)=O	.	.	-9.9%	.	-20.4%[18.4 µM]	.
O=C(/C=C/c1ccccc1Cl)NCc1ccco1	-0.3%[12.9 µM]	42.5*	-3.2%	4.9%	-13.0%	62.9*
